# Source: the supplement of paper PMC6555819
# What was measured:
# Experiment in all cases: PBM binding z-score (relative to random genomic background probes); higher = stronger binding; sequences stand for … in GC…GCGATTGACAGCGTAGAATGAAGG
# [1] = test system: RARb homodimer (NR concentration 270 nM)
# Method in brief: (§1)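 Antibodies against each partner of ligand-free nuclear receptor dimers (one per run) detected binding on custom Agilent 4×180K protein-binding microarrays after 1 h incubation. The double-stranded probes had 34-nt variable regions carrying direct-repeat seeds, single-nucleotide variants, half-site ablations and random human genomic background sequences. Binding z-scores, from regression-normalized fluorescence, use the random background probes as reference.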
# [2] = test system: RARg:RXRa (NR concentration 270 nM, RXRa partner concentration 90 nM)
# Method in brief: as §1
# [3] = test system: RARg homodimer (NR concentration 270 nM)
# Method in brief: as §1
# [4] = test system: RXRa DBDmut IVT, anti-RXR (DBD mutation: RXRa K156A/R161A, NR concentration 90 nM)
# Method in brief: as §1
# [5] = test system: RXRa homodimer (NR concentration 180 nM)
# Method in brief: as §1
# [6] = test system: THRa:RXRa (NR concentration 90 nM, RXRa partner concentration 90 nM)
# Method in brief: as §1
# [7] = test system: THRa homodimer (NR concentration 90 nM)
# Method in brief: as §1
# [8] = test system: VDR:RXRa (NR concentration 270 nM, RXRa partner concentration 90 nM)
# Method in brief: as §1
# [9] = test system: VDR homodimer (NR concentration 270 nM)
# Method in brief: as §1
Sequence,PBM binding z-score [1],PBM binding z-score [2],PBM binding z-score [3],PBM binding z-score [4],PBM binding z-score [5],PBM binding z-score [6],PBM binding z-score [7],PBM binding z-score [8],PBM binding z-score [9]
CGTCCAAGGCCAGCAGGTCAGTGAAAGCGACGTG,2.34,1.85,2,-0.479,0.648,1.3,0.193,-0.178,-0.465
GTTACAGGGTCAGCTAGAGGCCAGAGTATGGAAA,3.54,6.82,5.21,1.4,4.47,3.11,0.599,3.39,1.01
ATATGTCGGTTATCGGGTCATTCAGTTTGCGCAT,2.64,2.72,2.04,1.42,2.51,3.14,2.54,4.84,3.21
CAAACTAGGTCAAGGACAGTGAATCTCCGCACGC,3.29,3.69,4.39,1.7,2.79,3.27,2.33,1.56,0.901
GCCAGCAGGCCATTTGGGTCACTCAATGACGGGC,1.78,1.14,1.3,-0.31,0.736,1.8,0.516,0.978,0.49
CTCGAAAGGACGGTTGAGGTGAGTATACGGATAA,0.363,0.406,0.541,-0.024,0.139,2.93,0.887,-0.266,0.0364
TCATATAGGTAAAGGTGACAGTCGAACGATATGA,1.42,1.61,1.5,0.827,2.06,1.38,-0.0654,0.874,-0.0372
CAAACTAGGTCACGAAAGGTTAAAGTCGAATGAC,4.85,6.19,6.18,1.95,5.5,4.67,1.78,5.27,1.8
TTACCTAGGTGAGCTGAGGTCGTTGATCCAACTC,1.32,0.757,0.325,0.055,1.01,4.18,2.11,3.05,1.73
CCTTACGGGTCAAGGTGATAGCACGGGTGGTACG,3.13,4.81,4.64,0.497,5.2,2.94,0.765,2.92,0.801
CGTCCAAGGTCAATGCTAGGTCAGTGCAAGCATT,5.12,7.51,6.92,3.53,5.11,4.39,3.05,4.95,3.46
CTTCCAAGGTCAGAGAGGTCAGTGAATGCCGAGT,5.27,6.1,7.29,2.97,5.22,4.3,2.74,7.43,5.58
TTACCAAGGTGAAAGGGCGTTGATGCACGCCTTG,1.2,1.59,0.688,-0.264,2.14,1.99,0.369,0.61,0.227
TCTAATTGGTCACGGAGGTCACACACGACGGGTA,4.68,5.01,5.18,1.55,5.28,3.73,2.75,6.1,3.23
CAAACTAGGTCAAGTTCAAAGTCGGTTTGTGCCA,4.52,5.17,5.92,3.84,4.23,3.52,2.16,4.94,6.29
ATCGAAAGGTAGACGAGGTGAGTATACACCGTTT,0.107,0.927,0.758,-0.531,0.582,2.01,0.239,0.452,-0.467
ATCGAAAGGTCGTGAGGCGAGTATACAGAAAGGC,2.55,4.39,3.91,1.28,5.34,2.49,-0.00887,3.18,0.582
ACAGACAGGTGTGTGAAGGTAACTCAGCTGGACG,-0.271,-0.0907,-0.134,-0.313,0.0111,-0.0622,-0.902,-0.572,-0.49
GGAACTAGGGCATTCGAGTTGATAGCATGGCGAT,0.555,0.292,0.971,0.774,0.131,2.13,-0.433,1.23,0.769
CCTTCTGGGCCACGAAAGGTCATTGATTCAGTGA,4.62,4.94,4.61,0.819,5.38,4.04,0.878,4.28,2.42
GCTCGGAGGACAAGGTCAGAACTTTGTCCGTAGA,2.83,3.15,3.26,0.38,2.6,2.67,0.989,1.37,0.595
AGTCAAAGTTCTGGACGAGGTAACGTAAAGCACG,-0.148,0.171,0.32,-0.639,0.0678,1.41,0.761,-0.216,-0.322
CCTATTAGTTGACCATAAGGGGAACCGAAGCTCG,0.9,0.438,0.565,0.467,0.236,0.633,0.694,0.632,0.895
TTTTGTAGATCAACAGGAGGTTAAGAAAGATCGA,0.787,1.04,0.47,-0.291,1.23,1.23,0.167,0.859,0.336
TCTTGTAGATCAAGCATGTTAAGAAAGCCTGAGT,-0.365,-0.147,-0.0954,0.943,0.122,-0.0977,-0.856,0.348,0.128
CGAACGAGGGCCTGAGTTGATAGCAAATGCCGAT,-0.782,-0.386,-0.326,0.337,-0.236,-0.563,-0.666,-0.469,-0.394

Sequence,PBM binding z-score [1],PBM binding z-score [2],PBM binding z-score [3],PBM binding z-score [4],PBM binding z-score [5],PBM binding z-score [6],PBM binding z-score [7],PBM binding z-score [8],PBM binding z-score [9]
TTACCAAGGTGAGCTGCGGTCGTTGATCCAACTC,0.677,0.0521,0.0746,-0.731,0.198,2.28,0.255,0.235,-0.523
CCGACTGGGGCAAAGGTTACCTTACTCAGTACGA,2.02,3.15,1.62,0.0718,3.54,2.12,0.802,1.21,-0.495
CCTATTAGTGGACCATAAGGGCAACCGAAGCTCG,1.53,0.433,0.657,0.115,0.31,1.38,0.862,0.134,0.415
CTCGAAAGGTCGTGCTCAGGAGAGTATACCAAAC,2.52,4.36,4.09,1.88,5.03,2.64,0.423,,1.36
TGAATGGGGTTATAAGATCAGGGAACGTTGCAAA,1.49,2.3,0.965,1.6,3.95,2.45,1,2.58,1.23
TCTATTAGTGGAAGGGCAACCGACGAGTCCGTTT,1.21,0.443,0.673,1.28,0.619,0.13,0.0131,0.969,1.3
TCGAGTAGGTTAGTCGCGGCATTCAGCCAACATA,-0.376,-0.336,-0.495,-0.209,-0.0361,-0.287,-1.14,-0.415,-0.682
AGAATGAGGTTATACGTAGATCAGGCAAGAAAGT,0.646,1.78,1.11,1.62,2.14,2.26,0.402,1.46,0.719
TCAGACAGGTGAATGTAACTCAGGTACGCAGTCG,0.305,0.399,0.476,1.01,0.802,0.274,0.15,0.512,0.463
CGAACTAGGTCAGTACAGGACAGTGAAGGATGAT,2.51,2.64,3.79,0.399,1.3,3.38,0.28,0.713,0.105
CGTCAAAGTTCGACTAAGGTAACGTAAAGCACGC,1.77,2.14,1.99,2.97,1.5,4.99,1.58,,1.03
CAAACTAGGTCAAGGTCAAAGTTGGTTTGTGCCA,5.15,6.1,6.67,3.1,6.01,4.39,3.85,5.16,4.14
TCTAGCAGGCCAGAGGGCCACTCAAGAGGTACGG,-0.0244,-0.057,-0.117,-0.104,0.144,-0.545,-1.1,-0.505,-0.232
CCGACTGGGGCTTAAGGTTACCATAAGCCAGCCC,0.796,0.272,0.0964,-0.55,0.688,2.53,1.94,-0.156,-0.232
TCTCGGAGGACACGAAAGGTCAGATCTCGACATC,4.71,4.58,4.87,1.53,3.65,3.82,1.45,3.38,1.13
CCGACTGGTGCAAGGTTACCATAACGCACAGCCA,0.979,0.462,0.421,0.0825,0.899,1.08,0.473,0.278,0.112
ACAGACAGGTGCTGAAGGTAACTCAGGCTATCAT,-0.511,-0.0198,0.00684,-0.376,-0.0891,0.3,-0.356,-0.264,-0.984
CCAGACAGGTGAAAGCTAACTCAGTCTGGTACGC,-0.273,0.135,0.254,-0.328,0.326,-0.0859,-0.832,-0.274,-0.146
GCTATTAGTTGAAAGGGCAACCGAATGATTCTCG,2.09,1.26,1.37,0.972,1.21,0.664,-0.209,0.531,0.624
CAGCCTAGGTCAGGGCCACTATAGGAGGAACGTT,2.67,3.08,3.7,0.123,1.84,2.19,0.516,,-0.129
ATCTCTAGGTAACAATTTCAGTGAAAGAGAGGAC,0.316,0.547,0.814,0.235,0.51,1.06,0.784,0.483,0.542
CATTCAGGGTCAGCTAGGCCAGAGTAGGGACGGC,3.59,4.64,5.03,2,5.08,3.44,1.31,4.34,1.42
ATCTTTAGGTAAAAGTTCAGTGAATCCCGAGGAT,2.61,1.69,1.85,1.27,1.57,1.76,0.573,1.43,1.63
CCGACTGGGGCAAAGGTTATCATACTCAGTACGA,1.89,3,1.45,0.137,3.11,1.66,-0.0355,1.46,0.133
ATCTCTAGGTAACCAAGTTCAGTGCATGCCGAAC,1.69,0.735,0.952,1.12,0.814,1.62,0.968,4.21,3.1
AGAATGAGGTTATTAACATCAGGGAATTGCGGTC,0.673,1.11,0.779,1.83,1.67,2.13,0.447,1.31,1.12
